Reference: paper PMC12136788
Numbering of substitutions follows the chain as printed. In all, about 24,000 sequences were measured (“enrichment r”: median about 0.99, highest 2% from about 3.7 on). The sample holds the highest values, similar sequences and a random draw of the others, so the mix is not that of the screen.

T1: UNK ZnF1-3 (human, UniProt Q9C0B0 31-174)
T1 sequence: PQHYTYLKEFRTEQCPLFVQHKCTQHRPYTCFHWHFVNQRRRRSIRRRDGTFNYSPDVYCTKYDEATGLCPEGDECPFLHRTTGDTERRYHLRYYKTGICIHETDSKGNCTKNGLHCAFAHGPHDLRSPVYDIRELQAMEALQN

B1: 33187691_33187811_5116_3pUTR_ENSG00000170275_ENST00000320954|human|control|control (ssRNA)
RNA: GGGAGUUCUACAGUCCGACGAUCGCCUGCAGAACCAAACAGCAACCACUGAGCUCCAUGCUGAUGGGUCAAAGGACAAGCAAGGCAUCUUAGAGCAGGCCUGGAAGCUCCCACAAAGCUUACAAAUGUGUUUGUUUUUUCGAACAACAGAGGAUUGAGCAUCA
B2: chr6:38652254:38652255:-_ENSG00000124767_ENST00000373365|hu_hu|hu_hu_hu_mus_False|18_18 (ssRNA)
RNA: GGGAGUUCUACAGUCCGACGAUCCGAGAACUUCAUAGCAGGGAAGUCAAGCUUCUGCAGGAGGGUCAGUCCAAGAACCCUCGUAUAAAAAUCCAGGGACUUCUUAGGAUCCUUAAUUCGUAGCAUGGUUUGCUGCAGUAGAAACAACAGAGGAUUGAGCAUCA
B3: chr2:43450610:43450611:-_ENSG00000152518_ENST00000282388|hu_hu|motif|central (ssRNA)
RNA: GGGAGUUCUACAGUCCGACGAUCAGUUAAAUAGUUUUCAUAUUGAGUUGUGGUGCAGUGGUGCGAAUCAACUCAAAACAGCGGAAAAUUCAGCAGUUAUUCUCCAACAAUUACAAAGUAAGCUCUGCGCAAGGCUUCCAGAGGCAACAGAGGAUUGAGCAUCA
B4: chr17:36096658:36096659:-_ENSMUSG00000038762_ENSMUST00000043757|mus_mus|FALSE|FALSE (ssRNA)
RNA: GGGAGUUCUACAGUCCGACGAUCCUGCUUCUCGUACUGCUUUAGCAGCUCUUUCUGCUUCUGCUGGUACAUCUUCUUGAAGGUCAUGUAAUUGCCCCUGUAGUAAUGGAGCCGCUGGGUGUCCAGGUGGAUGAUAUCAGUGCACAACAGAGGAUUGAGCAUCA
B5: chrX:71549400:71549401:+_ENSMUSG00000019087_ENSMUST00000019231|mus_hu|mus_mus_mus_hu_False|28_98 (ssRNA)
RNA: GGGAGUUCUACAGUCCGACGAUCGCAGUAGGAAGAGCAAACCUUUCCAGUCCAGUGCGCUGCAGGGUGGGAAAGCAACAACACGGACACCGUCCCACCCUCAACCCUCUCAGGUGUACAGGGUCACACAAUCUGGGUCAAAGACAACAGAGGAUUGAGCAUCA
B6: chr13:100193180:100193181:-_ENSMUSG00000052727_ENSMUST00000064762|mus_mus|FALSE|FALSE (ssRNA)
RNA: GGGAGUUCUACAGUCCGACGAUCAUAAUAUAAAGGCUAAAUAAAUUUAAGUUGGAAAACUGGAAGAUAACUCCAUCUUCUAUGAAAGAAAAGUCAACCAGAGGUCUGGAUUUGGCAAGAAGGCUAGAAAUUGUUUCUCUUCACCAACAGAGGAUUGAGCAUCA
B7: chr1:182797045:182797046:+_ENSMUSG00000038806_ENSMUST00000038091|mus_hu|FALSE|FALSE (ssRNA)
RNA: GGGAGUUCUACAGUCCGACGAUCAGACUCAAGCUAAAUAGAAGAAAGAAAAUAACAGAAAUUAAUUAUAUAAACAAUUGAGAAAAAUAAAACCAAAGGUUGGUUCUUUAAAAGUUAUAUCGUCGGCCAGGCACGGUGGCUCACCAACAGAGGAUUGAGCAUCA
B8: chr4:11091628:11091629:+_ENSMUSG00000028211_ENSMUST00000029865|mus_mus|motif|central (ssRNA)
RNA: GGGAGUUCUACAGUCCGACGAUCUUCUUUCUCACUGAAUUCUGGUUCUUGGCUGGAAGAAGUAGUGACUUCGCCGGCAAACAUUUUAUUCAGUCUCUGAAACAUUGUUAAGGCAAGAUUGAGAUUUUGGCUAGAUAUCUUUAUCAACAGAGGAUUGAGCAUCA
B9: chr13:100193180:100193181:-_ENSMUSG00000052727_ENSMUST00000064762|mus_mus|motif|central (ssRNA)
RNA: B6 RNA with U80G, A81G
B10: chr17:65337090:65337091:-_ENSG00000197170_ENST00000584008|hu_hu|FALSE|FALSE (ssRNA)
RNA: GGGAGUUCUACAGUCCGACGAUCACCAGUCAUUUAAUAAAUUAUUUGGAUCCUUGGGUCUCUGGAAGUUGAUAAUUCCUGCUAAUCUGUCUACUUUAGCAAAGAUGGUCUUGUUAACUACUAGAUUUGAGAGAAAGGCUUCGGCAACAGAGGAUUGAGCAUCA
B11: 134340332_134340452_1702_CDS_ENSG00000130723_ENST00000357304|human|control|control (ssRNA)
RNA: GGGAGUUCUACAGUCCGACGAUCAGGGCCGUUUUCCUGGGGAGAUGCCUUCUCAGCACUUGGAGACCAGGGCACUUCCUUCUCUGCCUGCUUCCGGGCCUCACCUGCCUUUCGUGCCUGCUUACACUUCUGGUCCAGCUGCUUCAACAGAGGAUUGAGCAUCA
B12: 79156280_79159801_5654_CDS_ENSMUSG00000039414_ENSMUST00000097281|mouse|control|control (ssRNA)
RNA: GGGAGUUCUACAGUCCGACGAUCACUGCUGGCAGACCACAGGAAGAGCGCAAUGGCUGUGAGUGUGCUCACUUCGUCAGGUGCGGGCAUACAGUCAUCUGGUUGAGAAUAUUCCAGGAUGCAGGCAAGGGUGCUCCGGAUUAGCAACAGAGGAUUGAGCAUCA
B13: chr10:40656395:40656396:+_ENSMUSG00000019831_ENSMUST00000105509|mus_mus|FALSE|FALSE (ssRNA)
RNA: GGGAGUUCUACAGUCCGACGAUCUUGUGAUGGAGGAGAUGGAGGCAUUAAUGGAGCAUGGGGACCCGGGGCAGUAGAUGGUGCUGGAUGGAGCCCAGAGGGAGGAUGAGCAAGAGCUGCAACUGCGACAGGAGAUGAUGGCCGCAACAGAGGAUUGAGCAUCA
B14: chr4:144460044:144460045:+_ENSG00000153147_ENST00000283131|hu_mus|hu_hu_hu_mus_False|8_68 (ssRNA)
RNA: GGGAGUUCUACAGUCCGACGAUCACGGUCCAUAGCCUGAAGAUCAACUUGCGGAUUCCAAUCUGAGUCAUACAAAAUGACUACAUCAGCAGUUGCAAGAUUGAUGCCCAGACCACCAGCACGUGUGCUUAACAUGAAUACAAACAACAGAGGAUUGAGCAUCA
B15: chr22:19452774:19452775:-_ENSG00000070010_ENST00000399523|hu_hu|hu_hu_hu_mus_False|58_88 (ssRNA)
RNA: GGGAGUUCUACAGUCCGACGAUCCUUCUCAUUGUAGUUGAUAGCAAUCACAUCCCCAGUCGUCAGACAGGCGAAGUUCCUAAGUGCAUUUUCUAAUACCGCUUUAGGGUUGGUAAUAUCCAGGAAGUCUGGGCUCUGAGGCUGCAACAGAGGAUUGAGCAUCA
B16: 91655523_91655643_1000_CDS_ENSMUSG00000022961_ENSMUST00000114036|mouse|control|control (ssRNA)
RNA: GGGAGUUCUACAGUCCGACGAUCCUCCGAUGGUGCUUCUACAGGCUGCUCUGGCAAUCUUUGCACGUCAGUUGUAGAUGACUCUGGAAAAUCCAUUGUUGAUGGGCUUGGUUCAGGGUGCACCUCAGUAGGUGUCUCUGACACCAACAGAGGAUUGAGCAUCA
B17: chr16:2011185:2011186:+_ENSG00000140990_ENST00000268668|hu_hu|motif|central (ssRNA)
RNA: GGGAGUUCUACAGUCCGACGAUCCACGCGGCGGUACUGCCGGUGGUAGUAGUAAUACCUGUUCUUUGCGUGCUGCCGCUCGGUAAAUUCUCUCACGAGGGUCACGGGUCGGUCCACGAUGAGGUCGAACGCUUUCAUCAUGUACAACAGAGGAUUGAGCAUCA
B18: chr10:75542919:75542920:+_ENSG00000172586_ENST00000372833|hu_mus|FALSE|FALSE (ssRNA)
RNA: GGGAGUUCUACAGUCCGACGAUCUGAGAGUUCAUUGAAAAUAUUUCUCCAUUUUCAGAUGAGAUGAGAUUUGUUGGGAAAUCUCUGUAACAACUUGGUCAUCUUGUGGGGAGAUAAACUCUCGGACUGUCCCAGAGACUCCUGCAACAGAGGAUUGAGCAUCA
B19: chr15:85967975:85967976:+_ENSMUSG00000035900_ENSMUST00000088931|mus_mus|motif|central (ssRNA)
RNA: GGGAGUUCUACAGUCCGACGAUCACAGAGCAUUUUAGGUUUAUUAAAUAAAAAUUAUAAUUUAUACAAGACUUUGUAUCGGAACAAGGUUUUCUUUUUUUAAAAAAAAAAGUGACAGAGGAUUUUUUUUCCUAUCAGUUCUUUCAACAGAGGAUUGAGCAUCA
B20: chr15:85967975:85967976:+_ENSMUSG00000035900_ENSMUST00000088931|mus_mus|FALSE|FALSE (ssRNA)
RNA: B19 RNA with G80U, G81A
B21: chr5:162868235:162868236:+_ENSG00000113328_ENST00000340828|hu_hu|motif|central (ssRNA)
RNA: GGGAGUUCUACAGUCCGACGAUCCCAACACACCUUCUCCAAUACAAUCUUUUCCAUUCUCAUCAAGUCUGAAACCGUAAACCGGUAUUGACUUAUUCGGAUCAAGUCAGUUGCCAAUGGGACAUUCCUUUCCUCUUCUAUUGACAACAGAGGAUUGAGCAUCA
B22: chr9:14812383:14812384:-_ENSMUSG00000031934_ENSMUST00000164273|mus_mus|mus_mus_mus_hu_True|28_108 (ssRNA)
RNA: GGGAGUUCUACAGUCCGACGAUCAUAGCUCAAGUAGAUACACGCUAACAGUAUAAUGAUGAGUGUCAGCAGGCGGCAGCUAAUGUACUUGAUGAUUAAAUUAUUAGAGUUCUUUUUUGUCUUCAAGUACUGCUCCACAAUUGGCAACAGAGGAUUGAGCAUCA

These binders were tested against T1, UNK ZnF1-3 (assay: nsRBNS (natural sequence RNA bind-n-seq); RBNS binding buffer (assumed for nsRBNS): 25 mM Tris pH 7.5, 150 mM KCl, 3 mM MgCl2, 0.01% Triton X-100, 500 ug/ml BSA, 20 U/ml SUPERase-In, 4 C; UNK is unkempt and MSI1 is Musashi-1; names of the RNAs are library labels; protein concentration not given here; high values mean tight binding).

Compared with B1, B2 is lower in binding signal: 1.65 enrichment R for the first, 0.56 enrichment R for the second.

Compared with B3, B4 is lower in binding signal: 1.75 enrichment R for the first, 0.639 enrichment R for the second.

Compared with B5, B6 is higher in binding signal: 0.931 enrichment R for the first, 3.86 enrichment R for the second.

First: B7
Second: B8
The binding signal of the first is higher: 14.2 enrichment R for the first, 0.789 enrichment R for the second.

Going from B9 to B10, the binding signal falls from 6.8 enrichment R to 1.44 enrichment R.

First: B11
Second: B12
The binding signal of the first is lower: 0.675 enrichment R for the first, 1.35 enrichment R for the second.

First: B13
Second: B14
The binding signal of the first is higher: 3.38 enrichment R for the first, 0.925 enrichment R for the second.

Going from B15 to B16, the binding signal falls from 0.785 enrichment R to 0.484 enrichment R.

First: B17
Second: B18
The binding signal of the first is higher: 0.392 enrichment R for the first, 0.344 enrichment R for the second.

First: B19
Second: B20
The binding signal of the first is higher: 7.03 enrichment R for the first, 4.57 enrichment R for the second.

First: B21
Second: B22
The binding signal of the first is lower: 0.785 enrichment R for the first, 1.06 enrichment R for the second.
